The OligoGym collection

Target: ATP8A2
Experiment: pooled miR-30 sensor sort-seq; sequence = guide strand
Conditions: shRNA
Further: reference of the scale not given here.

**Q.** For TTGAGTATACTTCACAACCTCA, which sensor-assay potency score (higher = more potent) is on record?
**A.** Its sensor-assay potency score (higher = more potent) is -0.741.

**Q.** With TAATACATATCTGTGTCCCAGT as the sequence, how does the sensor-assay potency score (higher = more potent) read?
**A.** The sensor-assay potency score (higher = more potent) was -0.374.

**Q.** With TTTGTCTCCTGTCAACACCCAT as the sequence, how does the sensor-assay potency score (higher = more potent) read?
**A.** The sensor-assay potency score (higher = more potent) was -1.17.

**Q.** How did the sensor-assay potency score (higher = more potent) turn out when TTGTATAAGATGATGAACGTCA was run?
**A.** Its sensor-assay potency score (higher = more potent) is 2.4e-06.

**Q.** Which sensor-assay potency score (higher = more potent) does the source give for TTGTCTCCTGTCAACACCCATA here?
**A.** Its sensor-assay potency score (higher = more potent) is -1.33.

Target: ATP8B3
Experiment: as above
Conditions: shRNA

**Q.** TAGAAGTTGTACTTGGCCGTGC was tested. Which sensor-assay potency score (higher = more potent) did it give?
**A.** The sensor-assay potency score (higher = more potent) was 1.18.

**Q.** TAGTACATCTGCACGTCCCAGT was tested. Which sensor-assay potency score (higher = more potent) did it give?
**A.** Its sensor-assay potency score (higher = more potent) is 0.127.

**Q.** How did the sensor-assay potency score (higher = more potent) turn out when TTCTTTGACTGAGAAACCGAAG was run?
**A.** The sensor-assay potency score (higher = more potent) was -1.15.

**Q.** Which sensor-assay potency score (higher = more potent) does the source give for TTTCTTGTCATTCCATTCCAGG here?
**A.** Its sensor-assay potency score (higher = more potent) is -1.26.

**Q.** TAATTTTTGTGTCAAAACCAGC was tested. Which sensor-assay potency score (higher = more potent) did it give?
**A.** Its sensor-assay potency score (higher = more potent) is -1.1.

**Q.** TTGGTCTTGTATTTCTTCCTTT was tested. Which sensor-assay potency score (higher = more potent) did it give?
**A.** The sensor-assay potency score (higher = more potent) was -0.502.

**Q.** For TTTGATGTTGCTCTTCTTGAGA, which sensor-assay potency score (higher = more potent) is on record?
**A.** Its sensor-assay potency score (higher = more potent) is -0.55.

**Q.** TTGACTGAGAAACCGAAGCCGA was tested. Which sensor-assay potency score (higher = more potent) did it give?
**A.** Its sensor-assay potency score (higher = more potent) is -0.857.

**Q.** How did the sensor-assay potency score (higher = more potent) turn out when TAAATGACCAGTCCATAGCAGG was run?
**A.** Its sensor-assay potency score (higher = more potent) is -1.07.

**Q.** For TTTTTGTGTCAAAACCAGCATA, which sensor-assay potency score (higher = more potent) is on record?
**A.** Its sensor-assay potency score (higher = more potent) is -0.74.

**Q.** How did the sensor-assay potency score (higher = more potent) turn out when TTGGTCAACAGCAACTTCTCAG was run?
**A.** Its sensor-assay potency score (higher = more potent) is -0.358.

**Q.** For TTCTCTGACAGCAGCTCGCAGG, which sensor-assay potency score (higher = more potent) is on record?
**A.** Its sensor-assay potency score (higher = more potent) is -0.893.

Target: AVPR1B
Experiment: as above
Conditions: shRNA

**Q.** Which sensor-assay potency score (higher = more potent) does the source give for TTAGGTTTTTACAGATCTCATG here?
**A.** The sensor-assay potency score (higher = more potent) was -1.16.

**Q.** For TTCTTGTCCCACACGGACCACA, which sensor-assay potency score (higher = more potent) is on record?
**A.** The sensor-assay potency score (higher = more potent) was -1.03.

**Q.** For TTTTTACAGATCTCATGGCAGA, which sensor-assay potency score (higher = more potent) is on record?
**A.** The sensor-assay potency score (higher = more potent) was -0.895.

**Q.** TTCACTGTTCGGATCTTGGCCC was tested. Which sensor-assay potency score (higher = more potent) did it give?
**A.** Its sensor-assay potency score (higher = more potent) is 0.0628.

**Q.** Which sensor-assay potency score (higher = more potent) does the source give for TTGGCCAGCTCCTCATCCCGGC here?
**A.** The sensor-assay potency score (higher = more potent) was -0.765.

**Q.** ATCTTCACTGTTCGGATCTTGG was tested. Which sensor-assay potency score (higher = more potent) did it give?
**A.** The sensor-assay potency score (higher = more potent) was -1.06.

**Q.** TCTGCCAGCTCCAAGTCCCTTG was tested. Which sensor-assay potency score (higher = more potent) did it give?
**A.** The sensor-assay potency score (higher = more potent) was -1.14.

**Q.** How did the sensor-assay potency score (higher = more potent) turn out when TGTGTCTTGACTTTTAGGTTTT was run?
**A.** The sensor-assay potency score (higher = more potent) was -1.08.

**Q.** With TGACAGACAGCCAGGTAGCGGT as the sequence, how does the sensor-assay potency score (higher = more potent) read?
**A.** Its sensor-assay potency score (higher = more potent) is -1.51.

**Q.** How did the sensor-assay potency score (higher = more potent) turn out when TTGAAGCCCATGTAGATCCAGG was run?
**A.** Its sensor-assay potency score (higher = more potent) is -0.752.

**Q.** For TGGTGGAATCTTCATCAGGGGC, which sensor-assay potency score (higher = more potent) is on record?
**A.** Its sensor-assay potency score (higher = more potent) is -1.82.

**Q.** How did the sensor-assay potency score (higher = more potent) turn out when TAGGTTTTTACAGATCTCATGG was run?
**A.** Its sensor-assay potency score (higher = more potent) is 0.26.

**Q.** Which sensor-assay potency score (higher = more potent) does the source give for ATCTGGACACTGAAGAAGGGAG here?
**A.** Its sensor-assay potency score (higher = more potent) is -1.3.

**Q.** For TTTACAGATCTCATGGCAGATG, which sensor-assay potency score (higher = more potent) is on record?
**A.** The sensor-assay potency score (higher = more potent) was -1.02.

**Q.** With TTGGTGGAATCTTCATCAGGGG as the sequence, how does the sensor-assay potency score (higher = more potent) read?
**A.** The sensor-assay potency score (higher = more potent) was -0.225.

**Q.** Which sensor-assay potency score (higher = more potent) does the source give for TAAGTGCAGCACGAACAGGTGC here?
**A.** The sensor-assay potency score (higher = more potent) was -0.436.

**Q.** Which sensor-assay potency score (higher = more potent) does the source give for TTGGTGACTCTTCAGGCCTGGG here?
**A.** Its sensor-assay potency score (higher = more potent) is -0.954.

**Q.** How did the sensor-assay potency score (higher = more potent) turn out when ATCAGGGGCATTCTTGTCCCAC was run?
**A.** The sensor-assay potency score (higher = more potent) was -1.06.

**Q.** For AAACATGCTGAGCACCTGCAGG, which sensor-assay potency score (higher = more potent) is on record?
**A.** The sensor-assay potency score (higher = more potent) was -1.16.

**Q.** AAGATAGCCAGGGTGGTCCAGG was tested. Which sensor-assay potency score (higher = more potent) did it give?
**A.** Its sensor-assay potency score (higher = more potent) is -1.04.

**Q.** Which sensor-assay potency score (higher = more potent) does the source give for TTTAGGTTTTTACAGATCTCAT here?
**A.** Its sensor-assay potency score (higher = more potent) is -1.13.

**Q.** With TTTTAGGTTTTTACAGATCTCA as the sequence, how does the sensor-assay potency score (higher = more potent) read?
**A.** Its sensor-assay potency score (higher = more potent) is -0.253.

**Q.** Which sensor-assay potency score (higher = more potent) does the source give for TTGACTTTTAGGTTTTTACAGA here?
**A.** The sensor-assay potency score (higher = more potent) was -0.906.
